Our source for the growth values is PubChem BioAssay (NCI).

Experiment in all cases: NCI-60 one-dose screen, 48 h (100 = growth as untreated, 0 = no growth, -100 = all killed)
Settings in all cases: 10 µM

Test [1] concerns NCI-H23 lung.
Test [2] has as its system NCI-H226 lung.
Test [3] deals with NCI-H322M lung.
Test [4] has as its system HOP-62 NSCLC.
The test system of test [5] is NCI-H460 lung.
Test [6] deals with HOP-92 NSCLC.
Test [7] relates to NCI-H522 lung.
Test [8] relates to A549/ATCC NSCLC.
Test [9] has as its system 786-0 renal.
In test [10] the test system is COLO 205 colon.
In test [11] the test system is DU-145 prostate.
Test [12] has as its system K-562 leukemia.
Test [13] relates to MDA-MB-231 breast.
In test [14] the test system is RXF 393 renal.
The test system of test [15] is SF-268 CNS.
Test [16] relates to SF-295 CNS.
Test [17] deals with SF-539 CNS.
The subject of test [18] is UACC-257 melanoma.
The test system of test [19] is M14 melanoma.
Test [20] has as its system MALME-3M melanoma.

The panel holds about 83,000 compounds, 20% with a hit somewhere; the sample as a whole holds those more often.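 The test compound was applied at a single concentration to cells in 96-well plates for 48 hours, and percent growth was recorded.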 Unmarked numbers belong to inactive results. The source made the active and inactive calls. Rule for the calls: active = growth percent below 10; inactive = the rest.

As to `CC(=O)Nc1nc(C)c(C(=O)NNC=O)s1`, the growth in test [1] was 97.4%; in test [2], 92.7%; in test [3], 155%; in [4], 111%; in test [5] it was 105%; in test [6] it was 67.2%. Further, the growth was 99.5% in test [7]; 107% in test [8]; 118% in test [9]; 128% in [10]; 108% in [11]; 54.8% in test [12]. In addition, the growth in [13] is 106%; in [14], 109%; in test [15], 94.8%; in test [16], 112%; in test [17], 102%; in test [18] it was 106%. Besides, the growth in test [19] was 120%.
Regarding `Cc1ccc(S(=O)(=O)N2CCc3ccccc3CC2)cc1`, the growth in test [1] was 54.5%; in test [2], 54.3%; in test [3] it was 99%; in [4], 97.9%; in test [5], 90.8%; in test [6] it was 71.9%. Further, the growth in test [7] was 74.1%; in test [8] it was 72.1%; in test [9], 79.3%; in [10], 81%; in test [11], 84.1%; in test [12], 63.9%. Further, the growth was 83.7% in test [13]; 80.3% in test [14]; 97.5% in test [15]; 73% in test [16]; 97% in test [17]; 52.7% in test [18]. In addition, the growth in [19] was 80.6%.
On to `CC(C)(C)CC(C)(C)c1ccc(O)c(Cc2ccc(Cl)cc2Cl)c1`, for which the growth in [1] was -85.9% (active); in test [2], -83.8% (active); in test [3], -89.6% (active); in test [4], -88.4% (active); in test [5] it was -68.1% (active); in [6], -90.6% (active). The growth is -84.7% (active) in test [7]; -88.5% (active) in test [8]; -92.8% (active) in test [9]; -71.4% (active) in test [10]; -89.2% (active) in test [11]; -59% (active) in test [12]. In addition, the growth is -89.4% (active) in test [20]; -88.4% (active) in test [13]; -83.6% (active) in test [15]; -91.6% (active) in test [16]; -75.5% (active) in test [17]; -66.1% (active) in [18]. For the same compound, the growth in [19] is -87.9% (active).
With `O=[N+]([O-])c1ccc(-c2nc(-c3ccccc3)c(-c3ccccc3)n2-c2ccccc2)cc1`, the growth in [1] was 25.2%; in [2] it was 57%; in test [3], 58.5%; in test [4], 38.2%; in test [5], 36.4%; in test [6], -12.6% (active). In addition, the growth in test [7] is -11.7% (active); in test [8], 34.6%; in [9] it was 57.3%; in test [10] it was 68.1%; in test [11] it was 49.4%; in test [12], -25% (active). The growth in test [13] was 14.3%; in test [14], 73.9%; in [15] it was 65.8%; in test [16], 16.6%; in [17], 57.8%; in test [18], 57.4%.
With `CCOC(=O)C(CCC1=NC(C)(C)CC(C)O1)C(=O)OCC` (stereo not drawn), the growth in [1] is 77.7%; in test [2] it was 95.1%; in [3], 137%; in test [4], 93.8%; in test [5], 51.5%; in test [6] it was 95.3%. Besides, the growth is 62.5% in test [7]; 101% in test [8]; 107% in [9]; 92% in [10]; 10.4% in [11]; 85% in test [12]. The growth in [13] was 106%; in [14] it was 85%; in [15] it was 98%; in test [16], 74.5%; in test [17], 102%; in [18], 105%.
Turning to `CC1(C)Cc2c(cn(Cc3ccccc3)c2-c2ccccc2)-c2oncc21`, the growth in test [1] is 96.7%; in [2], 92.2%; in [3], 126%; in [4] it was 107%; in test [5], 113%; in test [6], 67.8%. In addition, the growth in [7] is 90.1%; in test [8], 86.2%; in [9] it was 97.5%; in test [10], 103%; in test [11] it was 103%; in [12], 74.7%. Besides, the growth in test [13] was 104%; in [14], 98%; in test [15], 107%; in test [16], 99.5%; in test [17], 107%; in test [18] it was 101%.
As to `O=C(Nc1cccc([N+](=O)[O-])c1)NN1CCCCCC1`, the growth is 105% in test [1]; 95.7% in test [2]; 111% in test [3]; 111% in [4]; 91.2% in [5]; 80.8% in test [6]. The growth in test [7] is 90%; in [8], 87%; in [9], 96.3%; in [10] it was 104%; in test [11], 94.7%; in [12] it was 84.1%. Moreover, the growth in test [13] was 77.7%; in test [14], 113%; in test [15], 98.1%; in [16] it was 94%; in test [17], 86.9%; in [18], 105%. The growth in test [19] is 110%.
In the case of `Oc1ccc(Cn2cc3c(c2-c2ccccc2)CCc2cnoc2-3)cc1`, the growth in test [1] is 92.8%; in [2] it was 96.4%; in test [3], 116%; in [4] it was 99.2%; in test [5], 105%; in test [6] it was 79.2%. Further, the growth is 84.5% in [7]; 84.1% in test [8]; 92.9% in [9]; 98% in test [10]; 106% in test [11]; 70% in [12]. Also, the growth was 81.5% in [13]; 110% in test [14]; 106% in test [15]; 82% in test [16]; 94.5% in test [17]; 92.2% in test [18]. In addition, the growth in [19] is 89.5%.
On to `CN(C)c1ccc2cc(-c3cc4c(oc3=O)-c3ccccc3OC4O)c(=O)oc2c1` (stereo not drawn), for which the growth is -3.16% (active) in test [1]; -14.9% (active) in test [2]; 39% in test [3]; 12.1% in test [4]; 56.7% in [5]; -49.1% (active) in test [6]. The growth in test [7] is -57.2% (active); in [8], 39.5%; in test [9], -15.7% (active); in test [10], -56.2% (active); in test [11] it was 11%; in [12] it was -55.8% (active). Moreover, the growth in test [20] is -59.3% (active); in [13], -39.8% (active); in [15], 56.9%; in test [16], -56.4% (active); in test [17] it was 19%; in [18], 42.9%. For the same compound, the growth in test [19] was -47.8% (active).
